Rows were chosen to be rich in hits. Some 11% of all compounds tested hit in one or more screens of this group.
PNC assembly inh: blocks assembly of the perinucleolar compartment; PC3M PTB-GFP, PNC prevalence imaging, 16 h; hits give low values; activity change (PNC), negative = inhibition, % at 10 µM; hit rate 3.1% among 140,000;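 active = readout at or below -70, meaning at least 70% loss of cells showing the perinucleolar compartment, a nuclear body marking cancer cells; inconclusive = readout between -30 and a set limit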;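 note: plate controls were DMSO wells for no effect and camptothecin positive control wells for full effect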
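PC3M cells stably expressing PTB-GFP, 750–1000 cells/well, treated 16 h at 37 °C with compound (23 nl of library stock), in duplicate. After paraformaldehyde fixation and Hoechst stain, imaged at 20x; PNC prevalence scored by image analysis.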
HPGD inh: inhibitors of human 15-hydroxyprostaglandin dehydrogenase (HPGD); P15428; purified HPGD, NADH fluorescence kinetic, PGE2 substrate; Potency, µM, for inactives: top-dose activity change, negative = inhibition, actives largely listed as inhibitors; hit rate 4.3% among 150,000; AID 894; note: potency is the fitted concentration of half-maximal effect
Target sequence (P15428 whole entry, looked up): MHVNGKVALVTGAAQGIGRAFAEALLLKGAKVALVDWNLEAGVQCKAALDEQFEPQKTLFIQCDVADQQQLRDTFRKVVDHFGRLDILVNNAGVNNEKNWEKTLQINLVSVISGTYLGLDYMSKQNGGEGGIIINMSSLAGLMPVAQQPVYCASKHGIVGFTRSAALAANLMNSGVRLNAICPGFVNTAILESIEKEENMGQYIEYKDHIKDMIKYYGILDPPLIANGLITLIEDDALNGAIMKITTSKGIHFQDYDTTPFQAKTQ
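20 nM HPGD preincubated 15 min at room temperature with compound in 50 mM Tris-HCl pH 8, 0.01% Tween 20. Started with 1 mM NAD+ and 30 uM prostaglandin E2; NADH fluorescence (360/450 nm) read 5 times over 30-s intervals, last minus first.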
ALDH1A1 inh: inhibitors of human aldehyde dehydrogenase 1A1. P00352. Purified ALDH1A1, NADH fluorescence, propionaldehyde substrate. Potency, µM (titrated, usually from 75.3 µM), for inactives: at the highest dose activity, negative = inhibition, actives largely listed as inhibitors. hit rate 7.3% among 220,000;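 note: potency is the fitted concentration of half-maximal effect; plate controls were no enzyme wells and a reference inhibitor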
Starred values were filed as active, the others as inactive; ? = inconclusive; / = no result shown; ! = repeats disagree; [ ] = dose if it differs, or a comment. Unless noted, calls come from the whole dose curve; as a rule, active = well fitted inhibition curve with a large enough effect (not every such curve was filed as active); inconclusive = small, poorly fitted or top-dose-only effect, or another doubt; inactive = no such curve, though single readings can be large or run the other way. Unless noted, % is set by controls: 0 for no effect and ±100 for the full control effect.

SMILES | PNC assembly inh | HPGD inh | ALDH1A1 inh
COC(=O)CCC(=O)OC1(C)C(=O)C=C2C=C(c3ccc(C#N)cc3)OC=C2C1=O (stereo not drawn) | / | -8.2% | -13.1%
CC(=O)N1CCC2(CC1)C(C#N)=C(N)Oc1n[nH]c(CSc3ccc(C)cc3)c12 | ? | -1.5% | 10µM*
Cc1nc(-c2ccccc2)sc1C(N)=O | 10.8 | 2.0% | 13.9%
COCCNC(=O)/C(C#N)=C/C(C)=C/c1ccccc1 | -9.7 | -21.0% | 7.0%
COCCn1c(=O)[nH]c2cc(C(=O)NCCN3CCN(c4ccc(OC)cc4)CC3)ccc2c1=O | -24.0 | ? | ?
COc1ccc(-c2nn3c(-c4ccc(F)cc4)nnc3s2)cc1 | 33.8 | -23.3% | ?
CC(=O)C1=C(O)C=C2Oc3c(C(C)=O)c(O)c(C)c(O)c3C2(C)C1=O (stereo not drawn) | / | -4.7% | -4.5%
CC1CCN(CC(=O)NCc2ccco2)CC1 | / | / | -2.2%
CC(C)NC(=S)NC(=O)c1ccc(Cl)cc1Cl | -11.6 | -12.4% | ?
CCn1cc(C(=O)OCC(=O)Nc2ccc(C(C)C)cc2)c(=O)c2ccc(C)nc21 | / | / | 14.1µM*
CC1(C)CC(=S)Nc2ccccc2S1 | -100.0* | 15.8µM* | 10µM*
CC1CN(c2cc(=O)n(-c3ccccc3)c(=O)[nH]2)CC(C)O1 (stereo not drawn) | 14.4 | -2.3% | ?
Cc1ccc(S(=O)(=O)NCCOc2nc(N(C)C)nc(N3CCOCC3)n2)cc1 | -92.7* | -8.4% | 12.8%
S=C1Nc2ccccc2Sc2ccc(Cl)cc21 | -6.1 | -19.3% | -7.9%
CC(C)(C)c1ccc(Cn2nnc3c(=O)[nH]c(C4CCCN(C(=O)Cc5cccs5)C4)nc32)cc1 (stereo not drawn) | -24.7 | -6.7% | ?
CCCN(CCC)C(=O)SCC | / | -1.7% | 7.8%
Cc1cccc(C(=O)NC(=S)NNC(=O)COc2ccc(Cl)cc2)c1 | / | / | 9.46µM*
C/C(=N\NC(=O)COc1ccc(C)cc1[N+](=O)[O-])c1cccs1 | / | / | 14.1µM*
O=C(c1cc(=O)[nH]c2ccccc12)N1CCN(c2ccc([N+](=O)[O-])cc2)CC1 | / | / | 2.99µM*
O=C1c2cccc3c([N+](=O)[O-])ccc(c23)C(=O)N1c1ccc(Cl)cn1 | 17.9 | -20.8% | -7.8%
O=C(O)c1c(Cl)c(Cl)c(Cl)c(Cl)c1-c1c2cc(I)c(=O)c(I)c-2oc2c(I)c(O)c(I)cc12 | / | 31.6µM* | 31.6µM*
COc1cc(Nc2ccccc2Cl)c([N+](=O)[O-])nc1[N+](=O)[O-] | -92.3* | 25.1µM* | 7.8%
CCOC(=O)Cn1nnnc1C(CC)N(Cc1cccs1)Cc1cc2cc(C)ccc2[nH]c1=O (stereo not drawn) | 56.5 | ? | ?
NC1=Nc2cccc3cccc1c23 | / | / | 3.4%
O=C(Nc1ccc(N2CCOCC2)c(Cl)c1)c1ccc(Cl)cc1 | / | / | -11.7%
SMILES | PNC assembly inh | HPGD inh | ALDH1A1 inh
CCN(CC(=O)Nc1ccc2c(c1)OCCO2)CC(=O)Nc1ccc2c(c1)OCO2 | / | / | 10µM*
CC(=O)Nc1ccc(NC(=O)Cn2c(CC(=O)N3CCCC3)nc3ccccc32)cc1 | 18.1 | 0.6% | 2.9%
C=C(C)C(=O)/C=C/CCC/C=C/C(=O)OCC | / | -5.8% | 25.1µM*
COc1ccc(C)cc1S(=O)(=O)N1c2ccccc2CC1C (stereo not drawn) | 48.6 | -6.2% | ?
CSc1cccc(NS(=O)(=O)c2ccccc2)c1 | 27.0 | 25.1µM* | -2.1%
C[C@@]1(C(NS(=O)(=O)c2cccc3cccnc23)c2ccc(-c3ccccc3)cc2)C[C@H]1C1CCCCC1 (stereo partly drawn) | / | -6.1% | -3.1%
CCOC(=O)N1CCC(Nc2c(NCCN3CCN(c4ccccc4F)CC3)c(=O)c2=O)CC1 | ? | -5.9% | 12.6%
Cc1ccc(S(=O)(=O)NCCOc2nc(N(C)C)nc(N(C)C)n2)cc1 | / | / | -10.2%
COc1ccc2ccccc2c1/C=N/NC(=O)c1sc(N)c(C#N)c1C | -3.5 | -28.5% | ?
Cc1cc2n(n1)SC(Nc1ccc(F)c(Cl)c1)N2 (stereo not drawn) | 220.2 | -28.4% | 2.82µM*
O=C(CSc1ccc2nnc(-c3ccncc3)n2n1)N1CCc2ccccc21 | ? | -8.3% | 4.4%
O=C1/C(=C/N(C(=O)c2ccco2)c2ccc(Cl)cc2)Sc2ccccc21 | -24.7 | -14.1% | -6.1%
CC(=O)N1CCC2(CC1)CN(Cc1ccccc1)C2 | / | -9.9% | 6.7%
CCOc1ccccc1N1CCN(c2nc(N)c(C#N)c(CC#N)c2C#N)CC1 | ? | -29.9% | 20µM*
O=C(Nc1ccc(C(=O)N2CCCC2)cc1)c1ccccc1F | -21.4 | 3.16µM* | -7.7%
COC(=O)C1=C(C)N(CCc2cc(OC)c(OC)c(OC)c2)C(=O)N[C@H]1c1ccccc1 | / | -2.3% | 8.8%[13.5 µM]
O=C(CNc1ccc2ccccc2c1)N/N=C/c1cc2ccccc2nc1Cl | 3.2 | -12.7% | 22.4µM*
NC(=O)c1ccc(NC(=O)c2cccc3c2OCCCO3)cc1 | / | / | 4.8%
Cc1ccc(CCNC(=O)C23C[C@H]4C[C@@H](C2)CC(n2nnc(C)n2)(C4)C3)cc1 | / | / | 5.1%
CCOC(=O)N1CCN(C(=O)CN(C2CCCCC2)S(=O)(=O)c2ccc(Cl)cc2)CC1 | 42.7 | -5.6% | -2.0%
O=C(COC(=O)c1cnccn1)c1ccc(Br)cc1 | 12.9 | -6.4% | -19.8%
CSc1ccc(/C=C(/NC(=O)c2ccc(C)cc2)C(=O)Nc2cccc(C)c2)cc1 | 19.1 | -22.5% | 2.4%
Cc1cc(OCC[N+]2(C)CCCCC2)nc2ccccc12 | 2.8 | -10.5% | 5.0%
Cn1c(SCC(=O)Nc2ccc3cn[nH]c3c2)nnc1-c1cccs1 | 0.3 | -1.0% | 12.7%
COCCCNC(=S)NNC(=S)Nc1ccccc1 | / | / | 17.8µM*
SMILES | PNC assembly inh | HPGD inh | ALDH1A1 inh
COc1ccccc1-c1oc2ccccc2c(=O)c1OC | / | 7.2% | -8.3%
Cc1sc(NC(=O)CSc2nnnn2C2CCCCC2)c(C#N)c1C | 2.0 | / | ?
Cc1c(C(=O)N2CCN(CCc3ccccc3)CC2)oc2ccccc12 | ? | -4.3% | 14.1µM*
COc1ccccc1-n1cnnc1SCC(=O)c1c[nH]c2ccccc12 | 6.7 | -14.2% | 10µM*
O=C(COC(=O)c1cnccn1)c1ccc2c(c1)CCCC2 | -1.6 | -12.0% | 28.2µM*
Cc1ccc2c(c1)C(C)(C)[C@]1(C)NC(=O)CCN21 | 58.5 | -12.9% | 39.8µM*
COc1ccc(Cn2c(=O)[nH]c3cc(C(=O)NCCCN4CCCC4)ccc3c2=O)cc1 | ? | -11.9% | ?
Cc1cc(C(=O)COc2cc(F)ccc2[N+](=O)[O-])c(C)n1C1CC1 | / | / | -15.0%
COC(=O)c1ccc(C23CC4(C2)[C@H](CN(CC2CCCCC2)[C@@H]4c2ccccc2)C3c2ccc(C(F)(F)F)cc2)cc1 (stereo partly drawn) | / | -3.8% | -7.2%
CC(C)CC(c1nnnn1CCc1ccccc1)N1CCC(C(N)=O)CC1 (stereo not drawn) | -5.6 | 0.5% | -3.6%
Cc1ccc(NC(=O)c2cc(C)n(-c3ccccc3)c2C)cc1 | ? | 20µM* | ?
